Source: PubChem BioAssay AID1745849 (National Center for Advancing Translational Sciences (NCATS), 2022)
The whole screen tested about 2,100 compounds, of which about 320 (15%) were called active. Another 52% or so got no clear call; they are omitted. The list shows a part of the results. Values without a mark were called inactive. Calls follow the shape of the dose curve; as a rule, active = well fitted cell-killing curve with a large enough effect; inconclusive = small, poorly fitted or top-dose-only effect, or effect the other way; inactive = flat fitted curve, though single readings scatter.

Experiment: Viability Counterscreen for CMV-Luciferase Assay of Inhibitors of ATXN expression; also: nearly all actives have a fitted effect of over 55% in size
Conditions: HEK-293 CMV-luciferase cells viability, protease fluorescence, 24 h; activity change, negative = cytotoxicity: at the top concentration
Excerpt: PI: Daniel Scoles Ph.D. University of Utah School of Medicine, Salt Lake City, Utah MLPCN Grant: NS073009 Spinocerebellar ataxia type 2 (SCA2) is a multisystem neurodegenerative disease caused by a dominantly acting mutation leading to expansion of a polyQ domain in the ataxin-2 protein (ATXN2). SCA2 patients develop progressive ataxia and later lose function in other neuronal systems. Prominent parkinsonian signs develop in some patients. Like many neurodegenerative disorders, no symptomatic or disease-modifying treatments are known. The primary objective of the proposed research is to identify compounds inhibiting ATXN2 expression and to test them for efficacy in SCA2 mouse models. We have developed a cell-based assay paired with an in vivo mouse model using identical luciferase expression constructs. This approach takes advantage of an ATXN2-luciferase transgene, with the luciferase gene flanked by the upstream and downstream portions of the ATXN2 gene. Here we describe a 5-7 dose quantitative high thoroughput screen (qHTS) for compounds lowering ATXN2 expression. We screened the NIH Molecular Libraries Small Molecule Repository (MLSMR) and NCGC's mechanistically annotated (MIPE) and drug repurposing (NPC) collections of compounds for lowering expression of an ATXN2-luciferase reporter in HEK-293 cells. The assay is a multiplexed cell viability assay to ensure target reduction in the absence of cytotoxicity. Secondary qHTS assays included a CMV-luciferase reporter expressed in HEK-293 cells as well as a biochemical assay using recombinant luciferase to detect inhibitors of the reporter enzyme. Compounds that inhibit ATXN2 expression but is not cytotoxic were selected for confirmatory and secondary screens.
PROTOCOL TABLE (as described by Inglese J, Shamu CE and Guy RK. 2007) SEQUENCE No. (e.g., 1, 2, 3, etc.); […] (e.g., Cells, Incubation, Reagent, etc.); VALUE; DESCRIPTION. 1; Cells; 4 uL; white, solid bottom, 1536-well Greiner assay plate. 2; Incubation; 2 hr; 37 degree C in 5% humidified CO2. 3; Compounds; 23 nL; Kalypsis pintool (Wako USA) equipped with a 1536-well pin head. 4; Incubation; 24 hr; 37 degree C in 5% humidfified CO2. 5; Reagent; 1 uL; Gly-Phe-7-Amino-4-trifluoromethylcoumarin. 6; Incubation; 30 min; 37 degree C in 5% humidfified CO2. 7; Detection; Fluorescence; Viewlux plate reader (PerkinElmer). 8; Reagent; 3 uL; SteadyGlo luciferase solution (Promega). 9; Incubation; 5 min; room temperature. 10; Detection; Luminescence; ViewLux plate reader (PerkinElmer). NOTES (numbers refer to Sequence numbers above) 1. HEK-293 cells expressing CMV-luciferase reporter (designated as SC cells) were suspended in phenol-red free DMEM and dispensed in assay plates using a Multidrop Combi dispenser (Thermo Fisher Scientific). 2. Assay plates were incubated. Evaporation was prevented by covering assay plates with metal lids containing holes to allow gas diffusion. 3. Compounds were added in a dose response manner with the final concentrations of 57, 11.4, 2.28, 0.46, 0.091, 0.018, 0.0037 uM. Vehicle-only plates, with DMSO being pin-transferred to columns 5-48, were inserted uniformly at the beginning and the end of each library to monitor and record any shifts in assay performance. 5. 125 uM Gly-Phe-7-Amino-4-trifluoromethylcoumarin (MP Biomedicals) working concentration was used at a final concentration of 25 uM. 7. To assess cell viability; the assay plates were read using the ViewLux high-throughput CCD imager (PerkinElmer), wherein single end-point fluorescence measurement was acquired (excitation 405/10; emission 540/25 nm). 8. Detection reagent SteadyGlo Luciferase (Promega) was added to the assay plate. 10. Luminescence is then measured on the ViewLux imager equipped with a clear emission filter using a 2 sec exposure. […]
% is scaled to controls: 0 for no effect and ±100 for the full control effect; potency is read from the fitted curve at half-maximal effect.

Structure (SMILES)	activity change, negative = cytotoxicity	Potency
CC(C)(O)C#Cc1ccc([C@@H]2C[C@H]3CN(c4ccccc4)C(=O)[C@]34CCCN24)s1		11.2 µM (active)
c1ccc(COc2ncnc3c2ncn3CCCN2CCN(Cc3cccc4ccccc34)CC2)cc1		25.1 µM (active)
O=C(N/N=C\c1c(O)ccc2ccccc12)c1ccc(Cn2cccn2)o1	18.6%	
CC1CCC(CN2C(Nc3ccccc3)=NC[C@@H]2Cc2ccccc2)CC1 (some centres undefined)	-22.9% [at 57.5 µM]	
CN1CCN(c2nc(-c3ccccn3)nc3ccccc23)CC1	-17.1% [at 57.5 µM]	
NC(Cc1ccc(C(F)(F)F)cc1)c1csc(Nc2nccc(C(F)(F)F)n2)n1 (centres undefined)	-0.88%	
CC(=O)c1cccc(NC(=O)c2cccc3c(-c4cccc(C(N)=O)c4)coc23)c1		11.2 µM (active)
COc1cccc(C(=O)Oc2c(CN3CCOCC3)cc(Cl)c3cccnc23)c1	-9.7% [at 57.5 µM]	
O=C(CN1C(=O)C2CCCCC2C1=O)Nc1nc(-c2ccccn2)cs1 (centres undefined)		17.8 µM (active)
Cc1ccc(S(=O)(=O)c2c(N)n(CC3CCOC3)c3nc4ccccc4nc23)cc1 (centres undefined)	-8.96%	
CCc1nc2c(OCc3ccc(Cl)cc3Cl)cccn2c1N(C=O)Cc1ccc(OC)cc1	-29.4%	
O=C(N/N=C/c1cc(Br)ccc1OC(=O)c1ccc(Br)cc1)c1ccncc1	10.1% [at 57.5 µM]	
OCCN1CCN(Cc2cc(Cl)c3cccnc3c2O)CC1	-25.4% [at 57.5 µM]	
Cc1cccn2c(Nc3ccccc3)c(-c3ccccn3)nc12	-2.3% [at 57.5 µM]	
CCCc1cc(=O)[nH]c(-n2[nH]c3c(c2=O)CCCC3)n1		22.4 µM (active)
OCCNc1c2ccccc2nc2ccccc12	24.1% [at 57.5 µM]	
O=C(CCc1ccccc1)NNC(=O)c1cc(Cl)ccc1O	-25.6%	
CC(=O)NC(c1cccc([N+](=O)[O-])c1)c1ccc2cccnc2c1O (centres undefined)		1.58 µM (active)
Oc1[nH]c2ccc(Br)cc2c1N=NC(=S)N1CCOCC1		1.12 µM (active)
Cc1cccc(N2CCN(C(=O)CNC(=O)Cc3ccccc3)CC2)c1C	3.13%	
CN(C)CCCN(C(=O)c1ccc(S(=O)(=O)N2CCCC2)cc1)c1nc2ccc(Br)cc2s1		31.6 µM (active)
CC(=O)NC(C)c1cc(Cl)c2cccnc2c1O (centres undefined)	-23.7% [at 57.5 µM]	
CC1CCN(Cc2c(C(=O)N/N=C/c3cc(Cl)ccc3O)nnn2-c2nonc2N)CC1	-22.8%	
COc1cccc(-c2sc3ccccc3c2-c2ccc(OCCN3CCCC3)cc2)c1	-4.65%	
COc1cc(NS(=O)(=O)c2ccc(N/C=C(\C#N)c3nc4cc(Cl)ccc4o3)cc2)nc(OC)n1		14.1 µM (active)

Structure (SMILES)	activity change, negative = cytotoxicity	Potency
COc1cc(/C=C/C(O)=C/C(=O)/C=C/c2ccc(O)cc2)ccc1O	-16.8%	
COc1ccc(C(=O)N/N=C/c2ccc(N(C)c3ccccc3)cc2)cc1	9.4%	
C/C(=N\NC(=O)COc1cccc(C)c1)c1ccc2ccccc2c1O	21.9% [at 57.5 µM]	
O=C(NC1CCN(Cc2ccccc2)CC1)c1cccc(S(=O)(=O)Nc2ccc(SC(F)F)cc2)c1	-17.8% [at 57.5 µM]	
CCCCOc1ccc(NC2=NC3(CCCC3)N=C(N)N2)cc1	-9.06% [at 57.5 µM]	
CCc1ccc(CNC(=O)c2cc3c(C)nc4ccccc4c3o2)cc1	16.5% [at 57.5 µM]	
CCOC(=O)COc1ccc(Br)cc1/C=C/c1[nH]c(=O)[nH]c(=O)c1[N+](=O)[O-]	-25.5%	
Cc1ccn2c(Nc3ccccc3C)c(-c3ccccn3)nc2c1		8.91 µM (active)
COC(=O)N/N=C/c1cn(CC(C)COc2ccccc2)c2ccccc12 (centres undefined)	-15.3% [at 57.5 µM]	
COc1ccc(CC(=O)N/N=C(\C)c2ccccn2)cc1		11.2 µM (active)
CC(N)c1csc(NC(=O)c2cc(C(C)(C)C)nn2Cc2ccccc2)n1 (centres undefined)	7.86%	
Cc1cc(C)nc(NNS(=O)(=O)c2ccc(F)c(Cl)c2)n1	-11.6%	
COc1cc(OC)c(C(=O)C=Cc2ccc(OC)c(OC)c2)c(OC)c1		20 µM (active)
CCn1c(CCC(=O)Nc2nc3c(s2)CCCC3)nc2cc(S(=O)(=O)N(C)C)ccc21	11.6%	
O=C(CC1NCCc2ccccc21)Nc1ccc(Cl)cc1 (centres undefined)	-23.1%	
COc1ccccc1/C=C1\SC(=S)N(CCC(=O)NC2=NCCS2)C1=O	-4.03% [at 57.5 µM]	
Cc1nn(-c2ccccn2)c2c1C(=O)CC(C)(C)C2N=[N+]=[N-] (centres undefined)	2.56%	
S=C(Nc1ccccc1)Nc1ccc(OCc2ccc(Cl)cc2Cl)cc1	-10% [at 57.5 µM]	
O=C(CSc1n[nH]c(-c2ccccn2)n1)Nc1cccc(Cl)c1		10 µM (active)
COc1ccc(-c2csc(N(CCCN3CCOCC3)C(=O)c3ccco3)n2)cc1	-15.1%	
Cc1c(N/N=C(\C#N)C(=O)c2ccc(Cl)cc2)c(=O)n(-c2ccccc2)n1C		2.51 µM (active)
Nc1c(C(=O)NCc2ccccc2)c2nc3ccccc3nc2n1-c1ccc2c(c1)OCO2	-14.7%	
O=C(Nc1ccc(N2CCN(C(=O)c3ccccc3)CC2)c(Cl)c1)c1ccc(Br)o1	-24.8%	
CC(C)(CC(=O)N1CCN(c2ccc(Cl)cc2)CC1)CC1=NS(=O)(=O)c2ccccc2N1	-18.6%	
